Reference: PubChem BioAssay (NCI)
This is part of a sample that, as a whole, favours compounds with a hit. Of some 79,000 tested, about 15% had one in any assay. The source made the active and inactive calls. Rule as the data show it: active = growth inhibition above about 70%; inactive = the rest.

Key:
[1] = NCI Yeast Anticancer Drug Screen. Data for the rad50 strain (AID 155);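 also: 0% = growth of vehicle-only cultures of the same strain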; conditions: S. cerevisiae rad50 strain growth inhibition, hits give high values
In short: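 Compounds were tested on a yeast strain with an engineered DNA damage repair alteration; the reported value is growth inhibition normalised to vehicle treatment.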

[2] = NCI Yeast Anticancer Drug Screen. Data for the mec2-1 strain (AID 157); conditions: S. cerevisiae mec2-1 strain, hits give high values
In short: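 mec2-1 yeast strain, carrying an alteration in DNA damage repair or cell cycle control, was exposed to compounds; growth inhibition was measured relative to vehicle-treated controls.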

[3] = NCI Yeast Anticancer Drug Screen. Data for the sgs1 mgt1 strain (AID 161);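 also: 0% = growth of cultures given vehicle only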; conditions: S. cerevisiae sgs1 mgt1 strain, hits give high values
In short: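 Compounds are added to genetically altered yeast, and growth is compared with cultures given vehicle alone to give percent inhibition.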

[4] = NCI Yeast Anticancer Drug Screen. Data for the cln2 rad14 strain (AID 165);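 also: 0% = growth equal to vehicle treated cultures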; conditions: S. cerevisiae cln2 rad14 strain, hits give high values
In short: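 Yeast carrying cln2 and rad14 alterations (cell cycle control and DNA damage repair) were exposed to compounds. Growth inhibition was measured against vehicle-treated controls.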

[5] = NCI Yeast Anticancer Drug Screen. Data for the bub3 strain (AID 167); conditions: S. cerevisiae bub3 mutant strain, hits give high values
In short: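 Growth of a checkpoint-deficient yeast mutant is measured after compound exposure. Values represent inhibition relative to vehicle.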

[6] = NCI Yeast Anticancer Drug Screen. Data for the mlh1 rad18 strain (AID 175); conditions: S. cerevisiae mlh1 rad18 strain growth inhibition, hits give high values
In short: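 Growth inhibition of the yeast strain was measured after compound exposure and expressed relative to vehicle-treated controls. The strain carries defined defects in DNA damage repair.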

[7] = at 5.0 µM (retest, dose inferred, filed as 0.5)
[8] = at 50.0 µM (retest, dose inferred, filed as 5.0)

Measured: growth inhibition

CCCCCCCCCCCC(=O)Oc1c(Cl)c(Cl)c(C#N)c(Cl)c1Cl
inactive: [1]; [7] 5% | [1]; [8] 0% | [2]; [7] 2% | [2]; [8] 3% | [2]; at 50.0 µM 23.4% | [3]; [7] 5% | [3]; [8] 7% | [3]; at 50.0 µM 60.9% | [4]; [7] 12% | [4]; [8] -1% | [4]; at 50.0 µM 48.6% | [5]; [7] 1% | [5]; [8] -1% | [5]; at 50.0 µM 8.7% | [6]; [7] 5% | [6]; [8] 13%
active: [1]; at 50.0 µM 70.7% | [6]; at 50.0 µM 86.7%

CCN(C(C)=O)c1cnc(/C=N/NC(N)=S)c2ccccc12
inactive: [1]; [7] 13% | [1]; [8] 47% | [1]; at 50.0 µM 66.6% | [2]; [7] 11% | [2]; [8] 47% | [3]; [7] 18% | [3]; at 50.0 µM 28.9% | [4]; [7] -13% | [4]; [8] 57% | [4]; at 50.0 µM 61.3% | [5]; [7] 21% | [5]; at 50.0 µM 60.4% | [6]; [7] 11% | [6]; [8] 57% | [6]; at 50.0 µM 31.5%
active: [2]; at 50.0 µM 76.9% | [3]; [8] 71% | [5]; [8] 71%

C=C1C(O)C2(O)OCC34C(CC5C(C)=CC(=O)C(O)C5(C)C23)OC(=O)C(OC(=O)C/C=C(\C)CCCCC)C14 (configuration not stated)
inactive: [2]; [7] 52% | [3]; [7] 60%
active: [1]; [7] 76% | [1]; [8] 98% | [1]; at 50.0 µM 92.3% | [2]; [8] 98% | [2]; at 50.0 µM 93.3% | [3]; [8] 98% | [3]; at 50.0 µM 93% | [4]; [7] 88% | [4]; [8] 98% | [4]; at 50.0 µM 91.7% | [5]; [7] 75% | [5]; [8] 99% | [5]; at 50.0 µM 91.2% | [6]; [7] 89% | [6]; [8] 98% | [6]; at 50.0 µM 92.2%

CC(=O)OC1CCC2(C)C(=CCC3C2CCC2(C)C(C(C)N)CCC32)C1 (configuration not stated)
active: [1]; [8] 98% | [1]; at 50.0 µM 98.3% | [2]; [8] 98% | [2]; at 50.0 µM 98.7% | [3]; [8] 98% | [3]; at 50.0 µM 93% | [4]; [8] 96% | [4]; at 50.0 µM 70.8% | [5]; [8] 78% | [5]; at 50.0 µM 95.8% | [6]; [8] 98% | [6]; at 50.0 µM 98.1%
inactive: [1]; [7] 8% | [2]; [7] 18% | [3]; [7] 18% | [4]; [7] -62% | [5]; [7] 1% | [6]; [7] 8%
